Reference: PubChem BioAssay AID1159580 (chemical genetic matrix, 2015)
Values joined by “and” are separate entries in the source; they are usually repeats but may differ in a detail not shown here. Equal entries are not always repeated. Out of some 5,500 compounds screened, about 2,000 (36%) were called active. Inconclusive results (about 18%) are left out. Cut-off read from the data, not from the text of the source: active = normalized growth mostly below about 0.91 (no sharp cut-off); inconclusive = no clear call, values can overlap the other calls; inactive = mostly above about 0.92. The list shows a part of the results.

Test: chemical genetic growth profiling, strain panel (AID 1159580);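 note: tested at 20 µM; growth read once vehicle control cultures reached saturation at 30 °C; 1 = growth at the plate median or of vehicle wells; lower values mean less growth of the strain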
Details: S. cerevisiae deletion strains, growth OD

Measured: normalized growth

CCOC(=O)CCC(=O)O[C@H]1[C@H](O[C@@H]2[C@@H](C)[C@H](O[C@H]3C[C@@](C)(OC)[C@@H](O)[C@H](C)O3)[C@@H](C)C(=O)O[C@H](CC)[C@@](C)(O)[C@H](O)[C@@H](C)C(=O)[C@H](C)C[C@@]2(C)O)O[C@H](C)C[C@@H]1N(C)C
inactive: locus YAL021C, strain ccr4, active compounds read low 1.01 | locus YAL026C, strain drs2, active compounds read low 1.02 | locus YAL030W, strain snc1, active compounds read low 0.99 | locus YBL061C, strain skt5, active compounds read low 0.994 | locus YBR009C, strain hhf1, active compounds read low 0.993 | locus YBR021W, strain FUR4, active compounds read low 0.997 | locus YBR023C, strain chs3, active compounds read low 0.999 | locus YBR171W, strain sec66, active compounds read low 1.01 | locus YBR229C, strain ROT2, active compounds read low 0.949 | locus YBR231C, strain swc5, active compounds read low 0.971 | locus YBR279W, strain paf1, active compounds read low 1.01 | locus YCL011C, strain gbp2, active compounds read low 1.01 | locus YCL016C, strain dcc1, active compounds read low 0.992 | locus YCL029C, strain bik1, active compounds read low 0.99 | locus YCL069W, strain vba3, active compounds read low 1 | locus YCR088W, strain abp1, active compounds read low 1.01 | locus YDL005C, strain med2, active compounds read low 0.994 | locus YDL035C, strain GPR1, active compounds read low 0.945 | locus YDL040C, strain nat1, active compounds read low 0.995 | locus YDL074C, strain BRE1, active compounds read low 0.962 | locus YDL101C, strain DUN1, active compounds read low 0.977 | locus YDL134C, strain PPH21, active compounds read low 0.963 | locus YDL185W, strain tfp1, active compounds read low 0.971 | locus YDL192W, strain arf1, active compounds read low 0.985 | locus YDR001C, strain nth1, active compounds read low 1.01 | locus YDR069C, strain doa4, active compounds read low 0.983 | locus YDR101C, strain arx1, active compounds read low 0.953 | locus YDR137W, strain rgp1, active compounds read low 1.01 | locus YDR150W, strain NUM1, active compounds read low 0.988 | locus YDR159W, strain sac3, active compounds read low 0.979 | locus YDR162C, strain NBP2, active compounds read low 0.955 | locus YDR195W, strain ref2 0.956 | locus YDR297W, strain sur2, active compounds read low 1 | locus YDR318W, strain mcm21, active compounds read low 0.996 | locus YDR334W, strain swr1, active compounds read low 1 | locus YDR335W, strain msn5, active compounds read low 0.993 | locus YDR388W, active compounds read low 0.984 | locus YDR392W, strain spt3, active compounds read low 1.03 | locus YDR502C, strain sam2, active compounds read low 0.991 | locus YEL003W, strain gim4, active compounds read low 1.01 | locus YEL037C, strain rad23, active compounds read low 1.01 | locus YEL061C, strain CIN8 (second series), active compounds read low 1.02 | locus YEL061C, strain CIN8, active compounds read low 0.989 | locus YER015W, strain faa2, active compounds read low 0.986 | locus YER016W, strain bim1, active compounds read low 1.01 | locus YER110C, active compounds read low 0.99 | locus YER111C, strain swi4, active compounds read low 0.996 | locus YER155C, strain BEM2 (second series), active compounds read low 0.985 | locus YER155C, strain BEM2, active compounds read low 0.999 | locus YER167W, strain BCK2, active compounds read low 0.999 | locus YFR010W, strain ubp6, active compounds read low 1.03 | locus YGL078C, strain dbp3, active compounds read low 0.994 | locus YGL086W, strain mad1, active compounds read low 0.972 | locus YGL167C, strain pmr1, active compounds read low 1 | locus YGL173C, strain kem1, active compounds read low 1 | locus YGL227W, strain vid30, active compounds read low 1.01 | locus YGL240W, strain doc1, active compounds read low 0.975 | locus YGL248W, strain PDE1, active compounds read low 0.986 | locus YGL253W, strain hxk2, active compounds read low 1.01 | locus YGR135W, strain pre9, active compounds read low 1.05 | locus YGR252W, strain gcn5, active compounds read low 1.07 | locus YHR013C, strain ard1, active compounds read low 0.997 | locus YHR027C, strain rpn1, active compounds read low 1.02 | locus YHR030C, strain SLT2, active compounds read low 0.995 and 1.03 | locus YHR079C, strain IRE1 (second series), active compounds read low 0.962 | locus YHR079C, strain IRE1, active compounds read low 1.04 | locus YHR094C, strain hxt1, active compounds read low 0.985 | locus YHR129C, strain ARP1, active compounds read low 0.986 | locus YHR142W, strain chs7, active compounds read low 1.03 | locus YHR200W, strain rpn10, active compounds read low 0.98 | locus YIL066C, strain RNR3, active compounds read low 0.974 | locus YIL073C, strain SPO22, active compounds read low 1 | locus YIL125W, strain kgd1, active compounds read low 0.985 | locus YIR030C, strain dcg1, active compounds read low 0.997 | locus YJL092W, strain hpr5, active compounds read low 1.01 | locus YJL095W, strain BCK1 (second series), active compounds read low 0.99 | locus YJL095W, strain BCK1, active compounds read low 0.99 and 1.02 | locus YJL115W, strain asf1, active compounds read low 1 | locus YJL129C, strain trk1, active compounds read low 1 | locus YJL134W, strain LCB3, active compounds read low 0.993 | locus YJL154C, strain vps35, active compounds read low 1.01 | locus YJL164C, strain tpk1, active compounds read low 0.999 | locus YJL166W, strain qcr8, active compounds read low 0.993 | locus YJL168C, strain set2, active compounds read low 0.985 | locus YJL187C, strain SWE1 (second series), active compounds read low 0.991 | locus YJR043C, strain POL32, active compounds read low 0.963 | locus YJR066W, strain TOR1, active compounds read low 0.89 | locus YJR075W, strain HOC1, active compounds read low 0.983 | locus YKL009W, strain mrt4, active compounds read low 0.971 | locus YKL068W, active compounds read low 0.987 | locus YKL085W, strain MDH1 (second series), active compounds read low 0.995 | locus YKL085W, strain MDH1, active compounds read low 0.995 | locus YKL160W, strain elf1, active compounds read low 1 | locus YKR001C, strain vps1, active compounds read low 0.981 | locus YKR026C, strain gcn3, active compounds read low 1.01 | locus YKR091W, strain srl3, active compounds read low 1 | locus YLL001W, strain dnm1, active compounds read low 1 | locus YLL026W, active compounds read low 0.991 | locus YLL041C, strain sdh2, active compounds read low 1 | locus YLR027C, strain aat2, active compounds read low 0.986 | locus YLR039C, strain RIC1, active compounds read low 0.932 | locus YLR058C, strain SHM2, active compounds read low 0.975 | locus YLR102C, strain apc9, active compounds read low 0.986 | locus YLR113W, strain HOG1, active compounds read low 1.11 | locus YLR221C, strain rsa3, active compounds read low 1 | locus YLR258W, strain gsy2, active compounds read low 0.983 | locus YLR262C, strain YPT6 (second series), active compounds read low 1.04 | locus YLR262C, strain YPT6, active compounds read low 0.885 | locus YLR268W, strain sec22, active compounds read low 0.97 | locus YLR320W, strain mms22, active compounds read low 0.996 | locus YLR330W, strain CHS5, active compounds read low 0.985 | locus YLR342W, strain FKS1 (second series), active compounds read low 0.985 | locus YLR342W, strain FKS1, active compounds read low 0.985 | locus YLR357W, strain rsc2, active compounds read low 0.982 | locus YLR370C, strain arc18, active compounds read low 1.02 | locus YLR371W, strain rom2, active compounds read low 0.992 | locus YLR384C, strain iki3, active compounds read low 0.981 | locus YLR418C, strain cdc73, active compounds read low 1.01 | locus YML016C, strain PPZ1, active compounds read low 0.987 | locus YML032C, strain rad52, active compounds read low 0.982 | locus YML120C, strain ndi1, active compounds read low 0.995 | locus YML124C, strain tub3, active compounds read low 0.988 | locus YMR058W, strain fet3, active compounds read low 1.01 | locus YMR078C, strain ctf18, active compounds read low 0.983 | locus YMR125W, strain sto1, active compounds read low 1.01 | locus YMR129W, active compounds read low 0.993 | locus YMR205C, strain PFK2, active compounds read low 0.99 | locus YMR223W, strain ubp8, active compounds read low 1.03 | locus YMR231W, strain pep5, active compounds read low 0.998 | locus YMR263W, strain SAP30, active compounds read low 0.984 | locus YMR307W, strain GAS1, active compounds read low 0.97 | locus YNL067W, strain RPL9B, active compounds read low 0.992 | locus YNL071W, strain lat1, active compounds read low 0.996 | locus YNL153C, strain GIM3, active compounds read low 0.983 | locus YNL183C, strain NPR1, active compounds read low 0.981 | locus YNL209W, strain ssb2, active compounds read low 0.991 | locus YNL233W, strain BNI4, active compounds read low 0.988 | locus YNL248C, strain rpa49, active compounds read low 1.04 | locus YNL250W, strain rad50, active compounds read low 0.99 | locus YNL271C, strain bni1, active compounds read low 0.997 | locus YNL298W, strain CLA4, active compounds read low 0.99 | locus YNL307C, strain MCK1, active compounds read low 0.989 | locus YNL322C, strain KRE1 (second series), active compounds read low 0.988 | locus YNL322C, strain KRE1, active compounds read low 0.995 | locus YNR049C, strain mso1, active compounds read low 0.988 | locus YNR052C, strain pop2, active compounds read low 1 | locus YOL012C, strain htz1 0.719 | locus YOL147C, strain pex11, active compounds read low 0.995 | locus YOR001W, strain rrp6, active compounds read low 1 | locus YOR061W, strain CKA2, active compounds read low 0.966 | locus YOR069W, strain VPS5, active compounds read low 0.991 | locus YOR070C, strain gyp1, active compounds read low 0.991 | locus YOR080W, strain dia2, active compounds read low 0.978 | locus YOR083W, strain WHI5, active compounds read low 1.02 | locus YOR106W, strain vam3, active compounds read low 0.989 | locus YOR136W, strain idh2, active compounds read low 0.982 | locus YOR144C, strain elg1, active compounds read low 0.987 | locus YOR184W, strain ser1, active compounds read low 0.98 | locus YOR231W, strain MKK1, active compounds read low 1.07 | locus YOR265W, strain rbl2, active compounds read low 0.984 | locus YOR270C, strain vph1, active compounds read low 1.03 | locus YOR290C, strain snf2, active compounds read low 1.03 | locus YOR316C, strain cot1, active compounds read low 0.975 | locus YPL051W, strain arl3, active compounds read low 0.988 | locus YPL078C, strain atp4, active compounds read low 0.991 | locus YPL106C, strain sse1, active compounds read low 0.986 | locus YPL240C, strain hsp82, active compounds read low 1.01 | locus YPL241C, strain CIN2, active compounds read low 0.979 | locus YPL256C, strain CLN2, active compounds read low 1.05 | locus YPR119W, strain clb2, active compounds read low 0.988 | locus YPR141C, strain kar3, active compounds read low 0.987 | locus YPR163C, strain tif3, active compounds read low 0.989 | locus YPR167C, strain met16, active compounds read low 0.991 | strain wtn01, active compounds read low 0.99
